In PubChem BioAssay (NCATS):
Records with an inconclusive call do not appear. Active and inactive are the calls of the source. The call rests on the fitted dose curve; in most records, active means well fitted curve in the direction sought with a large enough effect; inconclusive means small, poorly fitted or top-dose-only effect, or another doubt; inactive means no such curve, though single readings can be large; an effect the other way counts as inactive or inconclusive.

Assays:
[1] = HEK-293 Cancer Cell Toxicity qHTS against the NCATS CANVASS Library (AID 1347355); further: nearly all actives have a fitted effect of over 65% in size; further: potency means the concentration at half of the fitted maximal effect
Method in brief: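 1000 cells/well, 4 h pre-incubation 37 °C/5% CO2; 11-pnt titration; 72 h; CellTiter-Glo 15 min RT, luminescence.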

[2] = HPAF-II 24hr Apoptosis Induction qHTS against the NCATS CANVASS Library (AID 1347356)
Method in brief: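 500 HPAF-II cells/well; compounds in 11-pnt qHTS; 24 h, 37 C/5% CO2; Caspase-Glo 3/7 added, 15 min RT dark; luminescence read. Doxorubicin control.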

[3] = HEK293 18hr Apoptosis Induction qHTS against the NCATS CANVASS Library (AID 1347357)
Method in brief: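 HEK293 cells (500 per well, DMEM with 10% FBS) were treated with natural products, incubated 18 hours at 37 degrees C, then caspase-3/7 activity was read by Caspase-Glo luminescence after 15 min at room temperature.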

[4] = HPAF-II 12hr Apoptosis Induction qHTS against the NCATS CANVASS Library (AID 1347358)
Method in brief: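 Caspase-Glo 3/7 luminescence (DEVD substrate) reports caspase activity in HPAF-II cells after 12 h compound treatment at 37 degrees C. Compounds were tested in an 11-point series. Doxorubicin served as control.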

[5] = HPAF-II 18hr Apoptosis Induction qHTS against the NCATS CANVASS Library (AID 1347360)
Method in brief: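 HPAF-II cells (500/well, DMEM + 10% FBS) were exposed to compounds for 18 hours at 37 degrees C. Caspase-3/7 activity was then read by Caspase-Glo 3/7 luminescence after 15 min at room temperature.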

[6] = HEK293 12hr Apoptosis Induction qHTS against the NCATS CANVASS Library (AID 1347361)
Method in brief: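 Read-out: Caspase-Glo 3/7 luminescence (DEVD substrate), 15 min RT. Preceded by 12 h compound exposure of HEK293, 500 cells/well, 11-pt qHTS titration; doxorubicin titration as control.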

[7] = KB-3-1 Cancer Cell Toxicity qHTS against the NCATS CANVASS Library (AID 1347366); further: nearly all actives have a fitted effect of over 75% in size; further: potency means the concentration at half of the fitted maximal effect
Method in brief: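 KB-3-1 cells (500 cells/well) in DMEM + 10% FBS were treated with compounds for 72 hr at 37C, 5% CO2. Viability was read as CellTiter-Glo luminescence after 10 minutes at room temperature.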

[8] = qHTS for ATAD5 Agonist screened against the NCATS CANVASS Library (AID 1347367);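 further: luciferase reporter driven by ATAD5 which rises upon DNA damage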; further: potency means the concentration at half of the fitted maximal effect
Method in brief: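 HEK293T cells stably carrying an ATAD5-controlled luciferase reporter (2000 cells/well) attached for 5 hr, then received compounds in an 11-point series for 16hr at 37C. Luminescence was read after a 30 min room-temperature reagent step.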

[9] = G06 Cancer Cell Toxicity qHTS against the NCATS CANVASS Library (AID 1347368); further: nearly all actives have a fitted effect of over 60% in size; further: potency means the concentration at half of the fitted maximal effect
Method in brief: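 ATP luminescence (CellTiterGlo) readout of cytotoxicity. Canine G06 glioma cells, 500/well, 72 hr incubation at 37C with compounds; bortezomib titration served as control.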

[10] = MCF7 Cancer Cell Toxicity qHTS against the NCATS CANVASS Library (AID 1347369); further: potency means the concentration at half of the fitted maximal effect
Method in brief: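 MCF7, 500 cells/well; cpds 11-pt qHTS; 72 hr, 37C/5% CO2; CellTiterGlo ATP luminescence.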

[11] = qHTS for ATAD5 Antagonist screened against the NCATS CANVASS Library (AID 1347370); further: nearly all actives have a fitted effect of over 65% in size; further: potency means the concentration at half of the fitted maximal effect
Method in brief: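 HEK293T-ATAD5 luc reporter, 2000 cells/well; 5hr attach; cpd + 10 uM 5-FUrd; 16hr 37C, 5% CO2. Readouts: CellTiter-Fluor fluorescence (1hr), then Amplite luciferase luminescence (30min RT).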

[12] = target: Nuclear receptor subfamily 1 group I member 3 (Homo sapiens) (UniProt Q14994); assay: qHTS for Constitutive Androstane Receptor (CAR) Agonist screened against the NCATS CANVASS Library (AID 1347373);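 further: every well also contained 1.5 µM PK11195 alongside the test compound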
Sequence of Nuclear receptor subfamily 1 group I member 3 (Homo sapiens) (Q14994 whole entry, looked up): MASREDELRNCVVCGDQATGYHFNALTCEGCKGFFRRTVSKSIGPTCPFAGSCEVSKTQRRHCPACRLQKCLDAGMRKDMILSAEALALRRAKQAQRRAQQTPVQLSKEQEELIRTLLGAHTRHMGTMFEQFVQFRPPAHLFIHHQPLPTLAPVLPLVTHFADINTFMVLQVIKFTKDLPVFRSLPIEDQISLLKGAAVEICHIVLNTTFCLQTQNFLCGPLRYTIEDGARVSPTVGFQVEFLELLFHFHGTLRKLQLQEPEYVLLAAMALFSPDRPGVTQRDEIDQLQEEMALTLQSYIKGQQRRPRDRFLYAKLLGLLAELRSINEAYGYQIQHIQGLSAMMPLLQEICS
Method in brief: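 Luciferase read-out (ONE-Glo, 30 min RT) of CYP2B6-2.2kb promoter activity in double-stable HepG2-hCAR cells after 24hr compound exposure with 1.5uM PK11195 present; viability measured first by CellTiter-Fluor.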

[13] = 10-beta competent E. coli microbial cell viability qHTS against the NCATS CANVASS Library (AID 1347376); further: series mostly up to about 46 µM
Method in brief: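 Luminescence from BacTiter-Glo ATP detection served as the viability read-out; bacteria (0.2 OD) had been incubated overnight at 37C with pin-transferred compounds at 11 concentrations.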

[14] = qHTS for H2AX Agonists against the NCATS CANVASS Library (AID 1347378)
Method in brief: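 CHO-K1 cells were plated overnight at 37C, then exposed to compounds (concentration series, 0.76% DMSO final) for 3 hr at 37C. Lysates received Eu-cryptate anti-pH2AX (S139) and d2 anti-H2AX antibodies; after 24 hr at room temperature, TR-FRET 665/620 nm ratio was read.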

[15] = Inflammasome Signaling qHTS Counterscreen: IL-1-beta AlphaLISA counterscreen against the NCATS CANVASS Library (AID 1347381);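 further: cell-free check with purified IL-1β in medium and no THP-1 cells; series mostly up to about 57 µM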
Method in brief: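 Here, no cellular stimulation occurs; compounds in an 11-point series meet 4 pg purified IL-1-beta directly. Bead-based AlphaLISA detection follows (1 h acceptor/antibody, then 30 min donor, dark, room temperature), with excitation at 680 nm.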

[16] = Secretion counterscreen for inhibitors of the SERCaMP assay screened against the NCATS CANVASS Library (AID 1347390);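 further: light from luciferase secreted into medium read as a measure of general secretion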; further: potency means the concentration at half of the fitted maximal effect
Method in brief: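 SH-SY5Y cells expressing constitutively secreted GLuc, 1000 cells/well, attached 4 h at 37C, then exposed to compounds (0.001 - 77 uM, 11-pnt series) for 20 h. Coelenterazine added; luminescence read to flag secretory-pathway interferers.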

[17] = Viability qHTS for inhibitors of the SERCaMP assay screened against the NCATS CANVASS Library (AID 1347400); further: nearly all actives have a fitted effect of over 70% in size; further: potency means the concentration at half of the fitted maximal effect
Method in brief: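 CellTiter-Glo luminescence readout after 48 h compound exposure (11-pnt qHTS series) of SH-SY5Y-GLuc SERCaMP MJH297 cells seeded at 1000 cells/well; bortezomib positive control.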

[18] = Redox Reaction Profiling qHTS: Assay Interference Panel against the NCATS CANVASS Library (AID 1347401); further: potency means the concentration at half of the fitted maximal effect
Method in brief: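 Quantitative HTS over an 11-point series was run in HEPES pH 7.3 with 50 mM NaCl, 200 uM DTT and 5 uM resazurin. Initial and 15-min resorufin fluorescence readings were taken.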

[19] = qHTS assay for small molecule disruptors of mitochondrial membrane potential screened against the NCATS CANVASS Library (AID 1347389); further: nearly all actives have a fitted effect of over 60% in size; further: potency means the concentration at half of the fitted maximal effect
Method in brief: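 Red/green fluorescence ratio read-out: J-aggregates ex 540/em 590 nm, monomers ex 490/em 535 nm. HepG2, 1 hr compound treatment, then 30 min Mito-MPS dye at 37C. 11-pt qHTS concentration series.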

[20] = qHTS for Activators of p53 Stress Response Pathway screened against the NCATS CANVASS Library (AID 1347388)
Method in brief: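 p53RE-bla HCT-116 cells (4000/well) were plated 5 h at 37C, exposed to compounds for 16 h at 37C over an 11-point concentration series, then loaded with CCF4 for 2 h at room temperature; 460/530 nm emission ratio read.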

Measured: Potency

C=CC(CCCCC)C1C(=O)NC(=O)C1C(=O)C1C2C(C)CC(C(=O)O)CC2CC1(O)C(=O)/C=C/C (stereo not given)
not listed: [19] | [20]
inactive: all other assays above

CCC(=O)CCCCC[C@@H]1NC(=O)[C@H]2CCCCN2C(=O)[C@H](C(C)C)NC(=O)[C@H](Cc2cn(OC)c3ccccc23)NC1=O
active: [1] 5.26 µM | [7] 7.43 µM | [8] 3.31 µM | [9] 4.69 µM | [17] 15.2 µM
not listed: [10] | [14] | [20]
inactive: all other assays above

CC(C)C[C@@H]1c2c(O)c(C=O)c(O)c(C=O)c2O[C@]2(C)C=C[C@@H](C(C)C)C[C@H]12
not listed: [11] | [18] | [20]
inactive: all other assays above

C=C(C)CC[C@H](Cc1c(O)cc(O)c2c1O[C@H](c1ccc(O)cc1)CC2=O)C(=C)C
active: [11] 23.4 µM | [19] 8.31 µM
not listed: [7] | [12]
inactive: all other assays above

COc1cc2c(c(O)c1O)C(=O)c1c(coc1C)C2=O
active: [1] 9.35 µM | [9] 11.8 µM | [10] 7.39 µM | [19] 10.5 µM | [16] 27.2 µM | [17] 15.2 µM | [18] 0.764 µM
not listed: [12] | [13] | [14] | [20]
inactive: all other assays above

C/C=C/C1C=CC2CC(C)CC(C)C2C1C(=O)CC(=O)NC(CO)C/C=C/CCCCC (stereo not given)
active: [9] 1.32 µM | [11] 23.4 µM
not listed: [1] | [10] | [16] | [19]
inactive: all other assays above

CC(C)=CCC[C@]12c3cc4c(cc3CC[C@@]1(C)[C@H](C)CC[C@@H]2O)[nH]c1ccccc14
active: [19] 20.9 µM
not listed: [1]
inactive: all other assays above

C/C1=C/[C@@H](C)[C@H](O)[C@@H](O)/C=C/CC/C=C/C(=O)O[C@@H]1[C@H](C)C(=O)CCCC1CC(=O)NC(=O)C1
not listed: [1] | [9]
inactive: all other assays above

C/C=C(/C)c1c(Cl)c(O)c(C)c2c1Oc1c(Cl)c(O)c(Cl)c(C)c1C(=O)O2
active: [19] 8.31 µM
not listed: [20]
inactive: all other assays above

C[C@]12CCC[C@](C)(C(=O)O)[C@@H]1CC[C@@]1(C)c3cocc3CC[C@H]21
not listed: [10]
inactive: all other assays above

C=CC(CCCCC)C1C(=O)NC(=O)C1C(=O)C1C(/C=C/C)C=CC2CC(C(=O)O)CC(C)C21 (stereo not given)
not listed: [1] | [14] | [19] | [20]
inactive: all other assays above

COc1cc(O)c(C(=O)[C@@H]2[C@H](CC=C(C)C)C(C)=CC[C@H]2c2ccccc2)c(O)c1
inactive: [6] | [8] | [9] | [11] | [12] | [13] | [14] | [15] | [18]
active: [1] 20.9 µM | [7] 20.9 µM | [19] 4.67 µM
